In the supplement of paper PMC8253809:
Values joined by “and” are separate entries in the source; they are usually repeats but may differ in a detail not shown here. Equal values may be shown once.

Tests used:
Experiment in all cases: growth inhibition (% activity, log2 RLU normalised to DMSO / staurosporine); higher = more growth inhibition
Conditions in all cases: 33 µM
[1] = system: DIPGX29 (H3.3 K27M diffuse intrinsic pontine glioma line)
Method in brief: (§1)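 Approved drugs were tested in triplicate at a single final concentration of about 33 μM for 7 days at 37 °C, 5% CO2, on pHGG cell lines and H9-derived neural stem cells. Readout was CellTiter-Glo luminescence, log2-transformed and scaled per plate to % activity between solvent and positive control wells. The median over replicates gives the growth-inhibition value.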

[2] = system: DIPGX37 (H3.3 K27M diffuse intrinsic pontine glioma line)
Method in brief: as §1

[3] = system: DIPGX7 (H3.3 K27M diffuse intrinsic pontine glioma line)
Method in brief: as §1

[4] = system: DIPGX9 (diffuse intrinsic pontine glioma line)
Method in brief: as §1

[5] = system: HGGX39 (paediatric high-grade glioma line)
Method in brief: as §1

[6] = system: HGGX6 (H3.3 G34R paediatric high-grade glioma line)
Method in brief: as §1

[7] = system: HNSC
Method in brief: as §1

[8] = system: SUDIPGIV (diffuse intrinsic pontine glioma line)
Method in brief: as §1

[9] = system: SUDIPGVI (diffuse intrinsic pontine glioma line)
Method in brief: as §1

[10] = system: SUDIPGXIII (diffuse intrinsic pontine glioma line)
Method in brief: as §1

Compound	growth inhibition [1]	growth inhibition [2]	growth inhibition [3]	growth inhibition [4]	growth inhibition [5]	growth inhibition [6]	growth inhibition [7]	growth inhibition [8]	growth inhibition [9]	growth inhibition [10]
CC1=CC(=O)c2ccccc2C1=O	2.41%	0.293%	3.47%	2.26%	1.01%	2.5%	42.7%	1.4%	4.19%	-2.13%
CCCc1ncc(C[n+]2ccccc2C)c(N)n1	-4.8%	-1.21%	-0.627%	-2.23%	-2.8%	-3.52%	7.92%	-2.86%	-5.24%	0.241%
O=C(N/N=C/c1ccc([N+](=O)[O-])o1)c1ccc(O)cc1	6.1%	2.69%	4.79%	5.76%	11%	4.58%	17.4%	18.5%	13.9%	2.98%
Cc1ccc(Nc2nccc(N(C)c3ccc4c(C)n(C)nc4c3)n2)cc1S(N)(=O)=O	3.74% and 7.46%	4.99% and 1.63%	5% and 10.4%	3.67% and 7.92%	6.65% and 10.2%	5.31% and 11.1%	4.18% and 9.11%	4.44% and 6.85%	5.08% and 5.8%	3.27% and 1.33%
Cc1ccc(C(=O)C(C)CN2CCCCC2)cc1 (stereo not given)	0.542%	0.69%	0.522%	0.564%	1.58%	2.83%	-0.193%	-0.938%	-0.166%	0.909%
COc1ccccc1OCC(O)CO (stereo not given)	-3.06%	-1.42%	-2.23%	-0.66%	-1.85%	-0.626%	-6.5%	-1.52%	-1.52%	1.23%
N#CC[C@H](C1CCCC1)n1cc(-c2ncnc3[nH]ccc23)cn1	-0.711%	-0.293%	0.591%	-1.04%	1.2%	-0.228%	-3.15%	-1.09%	1.18%	-0.858%
O=C1CN2Cc3c(ccc(Cl)c3Cl)N=C2N1	-0.095%	-0.968%	-0.492%	0.847%	3.51%	9.62%	-2.73%	-0.36%	0.709%	-4.79%
C[C@]12CC[C@@H]3c4ccc(O)cc4CC[C@H]3[C@@H]1CCC2=O	0.142%	1.98%	2.55%	1.67%	3.84%	0.36%	1.29%	1.87%	0.844%	-0.509%
Nc1ncn(C2OC(CO)C(O)C2O)c(=O)n1 (stereo not given)	3.4%	-0.711%	5.91%	7.54%	4.31%	1.61%	55.5%	16.7%	0.0997%	-1.9%
COC(=O)C1=C(C)NC(C)=C(C(=O)OC2CCCN(Cc3ccccc3)C2)C1c1cccc([N+](=O)[O-])c1 (stereo not given)	3.05%	0.403%	2.15%	3.22%	6.94%	-0.555%	33.4%	3.22%	-1.31%	2.1%
C=C1/C(=C\C=C2/CCC[C@]3(C)[C@@H]([C@H](C)CCCC(C)(C)O)CC[C@@H]23)C[C@@H](O)C[C@@H]1O	2.73%	4.49%	6.36%	1.22%	5.14%	4.52%	2.64%	9.51%	2.83%	-1.15%
CCCCCCCCCCCC[N+](C)(C)CCOc1ccccc1	59%	58.8%	53.9%	57.2%	62.1%	56.8%	55.6%	55.7%	63.2%	70.1%
CCOC(=O)[C@H](CCc1ccccc1)N[C@@H](C)C(=O)N1C(=O)N(C)C[C@H]1C(=O)O	-1.26%	0.599%	-0.344%	-0.304%	-1.03%	-1.84%	1.56%	-1.04%	-1.53%	1.71%
CCOc1ccc2ccccc2c1C(=O)N[C@@H]1C(=O)N2[C@@H]1SC(C)(C)[C@@H]2C(=O)O	-3.12%	-0.795%	1.5%	-1.14%	-0.856%	-5.66%	31.9%	-2.67%	-10.4%	2.26%
CCC(C)(C)c1ccc(CC(C)CN2C[C@@H](C)O[C@@H](C)C2)cc1 (stereo not given in full)	9.06%	6.3%	36.9%	0.0137%	15.3%	11.1%	8.57%	11.7%	-11.5%	-7.54%
CC=CC1=C(C(=O)O)N2C(=O)[C@@H](NC(=O)[C@H](N)c3ccc(O)cc3)[C@H]2SC1	-1.6%	0.508%	-0.595%	0.543%	-1.99%	1.84%	-1.83%	-0.89%	0.277%	-12.4%
CN[C@@H]1[C@H](O)[C@H](NC)[C@H]2O[C@@]3(O)C(=O)C[C@@H](C)O[C@H]3O[C@@H]2[C@H]1O	1.24%	1.47%	0.532%	2.81%	1.18%	-0.547%	3.02%	0.676%	2.4%	0.316%
Cc1c(N(C)C)c(=O)n(-c2ccccc2)n1C	-0.911%	-0.00267%	0.576%	-1.42%	2.61%	-1.31%	-0.0115%	-1.34%	-0.66%	0.298%
CCCC(=O)[O-].[Na+]	-1.17%	-2.44%	-0.966%	0.792%	0.723%	0.649%	-2.84%	-1.12%	0.269%	0.879%
C[N+](C)(CCOc1ccccc1)Cc1ccccc1.O=C([O-])c1cc2ccccc2cc1O	-1.73%	0.336%	-2.4%	-0.621%	-1.29%	-2.23%	-1.38%	2.44%	1.1%	-1.56%

Compound	growth inhibition [1]	growth inhibition [2]	growth inhibition [3]	growth inhibition [4]	growth inhibition [5]	growth inhibition [6]	growth inhibition [7]	growth inhibition [8]	growth inhibition [9]	growth inhibition [10]
[O-][n+]1cccc(CO)c1	-0.666%	1.68%	-0.893%	-0.317%	0.747%	0.543%	-0.142%	-0.682%	-0.214%	2.91%
O=C(O)c1cccnc1	0.555%	1.13%	0.846%	1.6%	0.355%	1.52%	-0.701%	-0.463%	1.65%	-1.24%
CCOC(=O)[C@H](CCc1ccccc1)N[C@@H](C)C(=O)N1Cc2ccccc2C[C@H]1C(=O)O	1.41%	1.99%	3.28%	3.18%	5.5%	3.4%	5.54%	3.99%	0.712%	0.247%
CN(C)CCc1c[nH]c2ccc(C[C@H]3COC(=O)N3)cc12	-3.13%	-2.1%	0.0297%	-2.64%	-3.04%	-3.73%	-3.71%	-3.68%	-7.46%	-1.12%
C[C@H](N[C@@H](CCc1ccccc1)C(=O)O)C(=O)N1CCC[C@H]1C(=O)O	-1.89%	-2.46%	0.194%	-1.9%	-1.61%	-3.59%	-1.1%	-2.75%	-6.88%	-1.42%
CC(C)(C)c1nc(-c2cccc(NS(=O)(=O)c3c(F)cccc3F)c2F)c(-c2ccnc(N)n2)s1	0.794%	4.39%	2.8%	1.94%	5.46%	4.05%	22.9%	-0.469%	-1.37%	-0.13%
O=C(O)c1cc(=O)c2ccccc2o1	-0.199%	-0.128%	0.253%	1.55%	0.445%	-1.13%	-0.975%	0.468%	2.48%	0.672%
CN(C)CC/C=C1/c2ccccc2COc2ccc(CC(=O)O)cc21	1.93%	3.18%	2.2%	2.77%	2.27%	2.49%	-0.124%	-0.355%	2.4%	0.825%
CCCCc1oc2ccc(NS(C)(=O)=O)cc2c1C(=O)c1ccc(OCCCN(CCCC)CCCC)cc1	58.9%	57.4%	57%	57.4%	56.2%	60.2%	55.5%	57.7%	59.4%	24.1%
COc1cc(Cc2cnc(N)nc2N)cc(OC)c1OC	1.94%	3.36%	1.59%	1.97%	3.59%	2.4%	0.59%	2.24%	2.5%	-1.4%
CCC(=O)O[C@]1(C(=O)CCl)[C@@H](C)C[C@H]2[C@@H]3CCC4=CC(=O)C=C[C@]4(C)[C@@]3(F)[C@@H](O)C[C@@]21C	2.76%	3.09%	1.96%	5.92%	8.62%	1.59%	10.2%	6.72%	2.14%	2.24%
CN(C)CC/C=C1/c2ccccc2Sc2ccc(Cl)cc21	-0.186%	0.387%	0.793%	0.131%	0.989%	2.17%	-1.13%	-1.17%	-0.358%	-1.03%
CN1CCC(OC(c2ccccc2)c2ccccc2)CC1	1.96%	3.9%	1.96%	0.713%	4.23%	2.61%	2.96%	1.77%	3.73%	-1.75%
CN(C)CCOC(c1ccccc1)c1ccccc1	-3.3%	-0.629%	-0.0174%	-1.77%	-3.3%	-2.72%	2.53%	-1.12%	-3.73%	-1.22%
CCCCC1=NC2(CCCC2)C(=O)N1Cc1ccc(-c2ccccc2-c2nnn[nH]2)cc1	1.91%	3.8%	1.68%	1.47%	3.35%	3.43%	2.66%	-0.0514%	3.23%	0.582%
N=C(N)c1ccc2cc(OC(=O)c3ccc(N=C(N)N)cc3)ccc2c1	-0.193%	-3.07%	-0.0416%	-0.893%	-0.167%	1.06%	2.26%	1.8%	0.556%	-0.295%
CCCCc1ncc(/C=C(\Cc2cccs2)C(=O)O)n1Cc1ccc(C(=O)O)cc1	-0.827%	0.563%	-1.23%	-0.197%	0.41%	0.268%	-1.62%	-1.58%	0.0226%	-13.9%
COCCOC(=O)C1=C(C)NC(C)=C(C(=O)OC/C=C/c2ccccc2)C1c1cccc([N+](=O)[O-])c1 (stereo not given)	2.85%	2.42%	5.44%	5.34%	5.91%	4.61%	5.17%	6.24%	3.03%	0.864%
O=c1[nH]c(=O)n(C2CCCO2)cc1F (stereo not given)	-0.615%	0.56%	-0.536%	-0.0713%	1.51%	-0.669%	-0.796%	-1.49%	-0.356%	-6.49%
COc1ccc(-c2ccc3cc(C(=O)O)ccc3c2)cc1C12CC3CC(CC(C3)C1)C2	2.22%	0.00524%	1.73%	2.82%	2.84%	2.51%	1.43%	3.15%	-4.99%	1.39%
Cc1ccc(C)c(OCCCC(C)(C)C(=O)O)c1	-0.441%	-0.0995%	0.0111%	0.88%	0.357%	-0.472%	-1.45%	-0.859%	0.864%	0.0955%
